According to PubChem BioAssay (NCATS):
Inconclusive results are not listed. Activity calls are given as the source filed them. The call rests on the fitted dose curve; in most records, active means well fitted cell-killing curve with a large enough effect; inconclusive means small, poorly fitted or top-dose-only effect, or effect the other way; inactive means no such curve, though single readings can be large or run the other way.

test: qHTS assay to identify small molecule inhibitors of chordoma cells - UCH-1 (AID 1259355); conditions: UCH-1 chordoma viability, CellTiter-Glo, 48 h, combination, with auranofin plus four topoisomerase inhibitors; series mostly up to 46.1 µM; activity, negative = inhibition: at the top concentration; further: nearly all actives have a fitted effect of over 55% in size
How it was run: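 800 cells/well, overnight attach; compounds pinned at 15 concs, then auranofin/camptothecin/doxorubicin/rubitecan/topotecan combo added; 48hr 37 C, 5% CO2; CellTiter-Glo, 30min RT, luminescence.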
On the % scale 0 is the no-effect control and ±100 the full control effect; potency means the concentration at half of the fitted maximal effect.

SMILES | activity, negative = inhibition | Potency
C=C[C@]1(C)C[C@@H](OC(=O)CSC(C)(C)CNC(=O)[C@H](N)C(C)C)[C@]2(C)[C@H](C)CC[C@]3(CCC(=O)[C@H]32)[C@@H](C)[C@@H]1O | -15.6% (inactive) | 
CCOC(C)=O | -12.1% (inactive) | 
COC(=O)[C@H]1[C@H]2CC3c4[nH]c5ccccc5c4CCN3C[C@@H]2CC[C@@H]1O (stereo not given in full) | -17% (inactive) | 
COc1cc(-c2ccc(-[n+]3nc(-c4ccccc4)nn3-c3ccc([N+](=O)[O-])cc3)c(OC)c2)ccc1-[n+]1nc(-c2ccccc2)nn1-c1ccc([N+](=O)[O-])cc1 |  | 31.6 µM (active)
CO[C@H]1C=CO[C@@]2(C)Oc3c(C)c(O)c4c(O)c(c(/C=N/N5CCN(C6CCCC6)CC5)c(O)c4c3C2=O)NC(=O)/C(C)=C\C=C[C@H](C)[C@H](O)[C@@H](C)[C@@H](O)[C@@H](C)[C@H](OC(C)=O)[C@@H]1C | -21.3% (inactive) | 
CCCCCC(CC)COC(=O)CC(C(=O)OCC(CC)CCCC)S(=O)(=O)O (stereo not given) | 7.45% (inactive) | 
CCC(=O)O[C@]1(C(=O)CCl)[C@@H](C)C[C@H]2[C@@H]3C[C@H](F)C4=CC(=O)C=C[C@]4(C)[C@@]3(F)[C@@H](O)C[C@@]21C | -44.1% (inactive) | 
CC1(C)S[C@@H]2[C@H](NC(=O)[C@@H](NC(=O)N3CCNC3=O)c3ccccc3)C(=O)N2[C@H]1C(=O)O | -17.8% [at 20.6 µM] (inactive) | 
COCC(=O)Nc1cc(Sc2ccccc2)ccc1N=C(NC(=O)OC)NC(=O)OC | -17.7% (inactive) | 
C[C@@H]1[C@H](O)[C@@H](C)/C=C/C=C\C=C\C=C\C=C\C=C\C=C\[C@H](O[C@@H]2O[C@H](C)[C@@H](O)[C@H](N)[C@@H]2O)C[C@@H]2O[C@](O)(C[C@@H](O)C[C@@H](O)[C@H](O)CC[C@@H](O)C[C@@H](O)CC(=O)O[C@H]1C)C[C@H](O)[C@H]2C(=O)O (stereo in doubt) | -21.5% (inactive) | 
